Measured values: PubChem BioAssay (Tox21)
Results filed as inconclusive are left out. Activity calls are given as the source filed them. Unless noted, calls come from the whole dose curve; as a rule, active = well fitted curve in the direction sought with a large enough effect in the repeat runs; inconclusive = weak or mixed curves; inactive = no such curve, though single readings can be large; an effect the other way counts as inactive or inconclusive.

Tests used:
[1] = qHTS assay for small molecules that induce genotoxicity in human embryonic kidney cells expressing luciferase-tagged ATAD5 (AID 651632); note: nearly all actives have a fitted effect of over 15% in size
Summary of the method: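 ATAD5-luc HEK293T, 2,000 cells/well; cpd or DMSO pin-transferred; 16 hr, 37C/5% CO2; Amplite 30 min RT; luminescence.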

[2] = qHTS assay for small molecule agonists of the p53 signaling pathway - cell viability (AID 651633; calls by dose curve;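 note: p53RE-bla HCT reporter cells with a stable beta-lactamase p53 reporter; series mostly up to about 83 µM; nearly all actives have a fitted effect of over 30% in size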)
Summary of the method: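 p53RE-bla cells, seeded at 4,000 per well and rested 5 h at 37 C/5% CO2, received compounds in DMSO for 16 h at 37 C. CellTiter-Glo was then added, and luminescence was read after 30 min at room temperature to gauge cytotoxicity.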

[3] = qHTS assay for small molecules that induce genotoxicity in human embryonic kidney cells expressing luciferase-tagged ATAD5 - cell viability (AID 651634; calls by dose curve; note: nearly all actives have a fitted effect of over 25% in size)
Summary of the method: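 Fluorescence from CellTiter-Fluor, reporting protease activity within live cells, served as the viability read-out. HEK293T cells carrying luciferase-tagged ATAD5 had been treated with compound for 15.5 hr at 37C.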

[4] = qHTS assay for small molecule disruptors of the mitochondrial membrane potential - cell viability (AID 720634; calls by dose curve;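 note: human HepG2 liver cancer cells; series mostly up to about 83 µM; nearly all actives have a fitted effect of over 20% in size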)
Summary of the method: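 Cells: HepG2, 2,000/well, attached overnight. Compound 1 hr, 37 C/5% CO2. +m-MPI dye, +CellTiter-Glo 30 min RT. Readout: luminescence (ATP).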

[5] = qHTS assay for small molecule disruptors of the mitochondrial membrane potential (AID 720635); note: potency is the fitted concentration of half-maximal effect
Summary of the method: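 HepG2 cells (2,000/well) attached overnight at 37C, then took compound for 1 hr at 37C, 5% CO2. Mito-MPS dye was added for 30 min; fluorescence was read at 490/535 nm (monomers) and 540/590 nm (aggregates).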

[6] = qHTS assay to test for compound auto fluorescence at 590 nm (red) in HepG2 cells (AID 720674)
Summary of the method: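 Compound auto-fluorescence is scored relative to Rose Bengal sodium, measured at 540/590 nm in live HepG2 cultures after 1 hr compound contact (37 C, 5% CO2).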

[7] = qHTS assay to test for compound auto fluorescence at 535 nm (green) in HepG2 cells (AID 720675)
[8] = qHTS assay to test for compound auto fluorescence at 460 nm (blue) in HEK293 cells (AID 720678)
Summary of the method: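 After cell attachment (4-5 hr, 37C), compounds were pinned onto HEK293 monolayers in 10% dialyzed FBS medium. The blue channel (405/460 nm) was read following overnight culture. Equivalency was calculated against triamterene.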

[9] = qHTS assay to test for compound auto fluorescence at 590 nm (red) in HEK293 cells (AID 720679)
Summary of the method: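 Plates of HEK293 cells (10% dialyzed FBS) are treated with 23 nL compound or DMSO vehicle after a 4-5 hr attachment period, incubated overnight at 37C, and read for red fluorescence at 540/590nm.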

[10] = qHTS assay to test for compound auto fluorescence at 535 nm (green) in HEK293 cells (AID 720680)
[11] = qHTS assay to test for compound auto fluorescence at 460 nm (blue) in HEK293 cell free culture (AID 720681)
Summary of the method: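 Test compounds were pinned into cell-free culture medium (DMEM with 10% FBS) and fluorescence was read directly at Ex/Em 405/460 nm. Signals were expressed as fluorescence equivalents of triamterene, with DMSO vehicle as control.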

[12] = qHTS assay to test for compound auto fluorescence at 535 nm (green) in HEK293 cell free culture (AID 720682)
Summary of the method: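 Intrinsic compound fluorescence is measured in culture medium containing 10% FBS, with excitation at 485 nm and detection at 535 nm, referenced to fluorescein.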

[13] = qHTS assay to test for compound auto fluorescence at 590 nm (red) in HEK293 cell free culture (AID 720683)
Summary of the method: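 Tox21 10K library compounds were pinned into cell-free DMEM with 10% FBS and fluorescence was read at excitation 540 nm. Activity is expressed as Rose Bengal sodium equivalency.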

[14] = qHTS assay to test for compound auto fluorescence at 590 nm (red) in HepG2 cell free culture (AID 720684)
Summary of the method: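 Measured in medium alone (MEM containing 10% FBS) following pintool addition of compound; emission at 590 nm with 540 nm excitation, referenced to Rose Bengal sodium.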

[15] = qHTS assay to test for compound auto fluorescence at 460 nm (blue) in HepG2 cell free culture (AID 720685)
Summary of the method: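 Compound (23 nL) or DMSO pinned into cell-free MEM with 10% FBS; blue fluorescence read at 405/460 nm excitation/emission, expressed as auto-fluorescence equivalency to triamterene.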

[16] = qHTS assay to test for compound auto fluorescence at 460 nm (blue) in HepG2 cells (AID 720687)
Summary of the method: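 Cells (2,000/well in MEM with 10% FBS) attached overnight at 37 C, then were exposed to compound or DMSO for 1 hr at 37 C, 5% CO2. Fluorescence read at Ex/Em 405/460 nm, expressed as triamterene-equivalent signal.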

[17] = qHTS assay to test for compound auto fluorescence at 535 nm (green) in HepG2 cell free culture (AID 720686)
[18] = molecular target: Glucocorticoid receptor (Homo sapiens) (UniProt P04150); experiment: qHTS assay to identify small molecule agonists of the glucocorticoid receptor (GR) signaling pathway (AID 720691; active = well fitted activation curve with a large enough effect in the signal ratio in the repeat runs, not every such curve was filed as active; the % refers to the signal ratio)
Chain of Glucocorticoid receptor (Homo sapiens) (P04150 whole entry, looked up): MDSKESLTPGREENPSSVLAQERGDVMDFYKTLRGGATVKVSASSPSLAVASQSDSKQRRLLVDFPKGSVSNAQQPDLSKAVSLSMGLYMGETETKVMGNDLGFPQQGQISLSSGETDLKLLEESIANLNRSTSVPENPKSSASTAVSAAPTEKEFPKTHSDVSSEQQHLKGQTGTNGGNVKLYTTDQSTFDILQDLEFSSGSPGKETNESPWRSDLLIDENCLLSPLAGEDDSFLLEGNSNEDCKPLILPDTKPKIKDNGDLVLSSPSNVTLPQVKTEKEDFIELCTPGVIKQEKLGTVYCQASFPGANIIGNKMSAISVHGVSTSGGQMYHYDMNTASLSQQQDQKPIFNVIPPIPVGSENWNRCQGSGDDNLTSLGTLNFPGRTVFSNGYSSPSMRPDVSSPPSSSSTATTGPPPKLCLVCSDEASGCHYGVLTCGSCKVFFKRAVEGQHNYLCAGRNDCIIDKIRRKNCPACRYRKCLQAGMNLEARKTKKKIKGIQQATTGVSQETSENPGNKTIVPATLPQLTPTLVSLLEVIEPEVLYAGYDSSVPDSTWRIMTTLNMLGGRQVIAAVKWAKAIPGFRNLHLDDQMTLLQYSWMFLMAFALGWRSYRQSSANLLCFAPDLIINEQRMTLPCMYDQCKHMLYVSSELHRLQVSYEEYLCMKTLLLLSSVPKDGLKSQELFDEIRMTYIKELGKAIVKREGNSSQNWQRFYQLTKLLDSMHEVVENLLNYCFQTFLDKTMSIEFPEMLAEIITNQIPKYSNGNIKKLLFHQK
Summary of the method: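 Fluorescence intensity from LiveBLAzer B/G FRET substrate (2 h, room temperature) reports beta-lactamase expression driven by the glucocorticoid response element in GR-bla HeLa cells after 18 h compound exposure at 37 C.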

[19] = molecular target: Glucocorticoid receptor (Homo sapiens) (UniProt P04150); experiment: qHTS assay to identify small molecule antagonists of the glucocorticoid receptor (GR) signaling pathway (AID 720692; active = well fitted inhibition curve with a large enough effect in the signal ratio in the repeat runs, not every such curve was filed as active; the % refers to the signal ratio)
Summary of the method: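 HeLa GR-bla cells; cmpd + dex 5 nM final, 18 h 37 C; LiveBLAzer B/G FRET substrate 2 h RT; fluorescence intensity read. Antagonist mode, qHTS.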
% is set by controls: 0 for no effect and ±100 for the full control effect.

CCn1cc[n+](C)c1
inactive: Potency [1] | Potency [2] | Potency [3] | Potency [4] | Potency [5] | outcome [6] | outcome [7] | outcome [8] | outcome [9] | outcome [10] | outcome [11] | outcome [12] | outcome [13] | outcome [14] | outcome [15] | outcome [16]

O=C1NCN(c2ccccc2)C12CCN(CCCOc1ccc(F)cc1)CC2
inactive: Potency [1] | Potency [2] | Potency [3] | Potency [4] | outcome [6] | outcome [7] | outcome [8] | outcome [10] | outcome [11] | outcome [12] | outcome [13] | outcome [14] | outcome [15] | outcome [17] | outcome [16] | outcome [18]
active: Potency [5] 3.35 µM

CCCC(=O)Cl
inactive: Potency [1] | Potency [2] | Potency [3] | Potency [4] | Potency [5] | outcome [6] | outcome [7] | outcome [8] | outcome [9] | outcome [10] | outcome [11] | outcome [12] | outcome [13] | outcome [14] | outcome [15] | outcome [17] | outcome [16] | Potency [19]

Clc1ccc(C(OCCN2CCCCC2)c2ccccc2)cc1 (centres undefined)
inactive: Potency [1] | Potency [2] | Potency [3] | Potency [4] | fluorescence, relative to Rose Bengal [6] -0.716% [at 18.6 µM] | fluorescence, % of fluorescein control [7] -0.0264% [at 18.6 µM] | fluorescence, % of triamterene [8] 0.0368% [at 18.6 µM] | fluorescence, % of fluorescent control [9] 0.965% [at 18.6 µM] | fluorescence, % of fluorescein [10] -0.14% [at 18.6 µM] | fluorescence, % of fluorescent control [11] -0.141% [at 18.6 µM] | activity change [12] -0.263% [at 18.6 µM] | fluorescence, % of fluorescent control [13] 0.321% [at 18.6 µM] | fluorescence, % of Rose Bengal [14] 0.0745% [at 18.6 µM] | fluorescence, % of fluorescent control [15] 0.0001% [at 18.6 µM] | fluorescence, % of fluorescein control [17] -0.0362% [at 18.6 µM] | fluorescence, % of fluorescent control [16] 0.1% [at 18.6 µM] | outcome [18] | Potency [19]

CC(=O)[C@H]1CC[C@H]2[C@@H]3CC[C@H]4C[C@](C)(O)CC[C@]4(C)[C@H]3CC[C@]12C
inactive: Potency [1] | Potency [2] | Potency [3] | Potency [4] | Potency [5] | outcome [6] | outcome [7] | outcome [8] | outcome [10] | outcome [11] | outcome [12] | outcome [13] | outcome [14] | outcome [15] | outcome [17] | outcome [16] | outcome [18] | Potency [19]

COP(=O)(OC)O/C(=C/Cl)c1cc(Cl)c(Cl)cc1Cl
inactive: Potency [1] | Potency [2] | Potency [3] | Potency [4] | outcome [6] | outcome [7] | outcome [8] | outcome [9] | outcome [10] | outcome [11] | outcome [12] | outcome [13] | outcome [14] | outcome [15] | outcome [17] | outcome [16]

O=C(CBr)c1ccccc1
inactive: Potency [1] | Potency [2] | Potency [3] | Potency [4] | Potency [5] | outcome [6] | outcome [7] | outcome [8] | outcome [9] | outcome [10] | outcome [12] | outcome [13] | outcome [14] | outcome [15] | outcome [17] | outcome [16]
